Compounds with a hit are over-represented: about 32% of the library has one in this group of screens.
CYP2C9 act = activators of human CYP2C9 | P11712 | activation factor at 5 µM | AID 1024 | 1.4% of 96,000 active | recombinant CYP2C9, luciferin-H conversion, luminescence; stronger effect = higher value; factor 1 = untreated enzyme, 0 = blocked;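 active means activation factor of 2 or more for CYP2C9 at a 5 µM dose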
Target sequence (P11712 whole entry, looked up): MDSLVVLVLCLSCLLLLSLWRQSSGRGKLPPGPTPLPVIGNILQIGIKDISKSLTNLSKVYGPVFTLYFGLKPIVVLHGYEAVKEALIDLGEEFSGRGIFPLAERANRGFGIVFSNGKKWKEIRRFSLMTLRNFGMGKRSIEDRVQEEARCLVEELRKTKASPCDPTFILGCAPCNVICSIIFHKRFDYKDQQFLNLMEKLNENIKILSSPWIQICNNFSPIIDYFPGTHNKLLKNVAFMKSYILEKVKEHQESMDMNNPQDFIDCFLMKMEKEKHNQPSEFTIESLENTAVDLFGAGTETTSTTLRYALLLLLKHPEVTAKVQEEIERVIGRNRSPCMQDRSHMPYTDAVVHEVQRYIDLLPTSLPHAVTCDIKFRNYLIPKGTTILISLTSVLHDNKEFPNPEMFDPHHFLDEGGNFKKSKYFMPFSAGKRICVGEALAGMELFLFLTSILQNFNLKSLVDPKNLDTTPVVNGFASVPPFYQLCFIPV
PostGolgi yeast = growth inhibition of a yeast mutant, post-Golgi transport screen | AID 739 | 0.9% of 98,000 active | inhibition, % at 10 µM | post-Golgi transport phenotypic cell assay;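 further: yeast cells grown in 1536-well plates; yeast grown about 18 h at 30C before absorbance read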
CYP2C19 act = activators of human cytochrome P450 2C19 | P33261 | recombinant CYP2C19, luciferin-H EGE luminescence; stronger effect = higher value; 0 = fully inhibited enzyme, 1 = untreated enzyme | activation factor at 5 µM | 96,000 tested, under 10 active;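 active means activation factor of at least 2 at 5 µM in the primary screen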
CYP2C9 inhib = inhibitors of human CYP2C9; CYP2C9 Supersomes, luciferin-H conversion, luminescence; P11712; AID 777; inhibition, % at 5 µM; 20% of 96,000 active;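 active means blocking of liver enzyme CYP2C9 beyond about 50% at 5 µM, limit read from the data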
PostGolgi ctrl = inhibits growth of the yeast control strain; efflux-deficient yeast background strain, growth absorbance A615, 16 h; inhibition, % at 10 µM; 5% of 98,000 active; AID 738
CYP2C19 inhib = inhibitors of human CYP2C19. P33261. CYP2C19 Supersomes, luciferin-H EGE luminescence, 30 min. inhibition, % at 5 µM. 21% of 96,000 active. AID 778;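 active means CYP2C19 inhibition above a set limit at 5 µM in the primary screen, cut at about 50% in these data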
A number is an active result; i = inactive; nt = no result given. Unless noted, no stated cut-off is given here; in the data, active means inhibition above about 30%; inactive means the rest.

SMILES	CYP2C9 act	PostGolgi yeast	CYP2C19 act	CYP2C9 inhib	PostGolgi ctrl	CYP2C19 inhib
CCc1ccc(S(=O)(=O)NC(CC(=O)O)c2ccccc2)cc1 (configuration not stated)	i	i	i	i	i	i
Cc1cc(C)c(N2C(=NC(=O)CCCC(=O)O)SC3CS(=O)(=O)CC32)c(C)c1 (configuration not stated)	i	i	i	i	i	i
CC(C)c1ccc(NC(=O)CSc2nc3c(c(=O)[nH]2)CCC3)cc1	i	i	i	60	i	i
CS(=O)(=O)N1CCCC(C(=O)NCc2ccc(F)cc2Cl)C1 (configuration not stated)	i	i	i	i	i	i
N#Cc1cc2c(=O)n3ccccc3nc2n(CCCN2CCOCC2)c1=O	i	i	i	i	i	69
COc1cc(C)c(Cl)cc1S(=O)(=O)n1ccnc1C	i	i	i	i	i	92
COc1ccc(NC(=O)c2ccc(Cl)c(S(=O)(=O)N3CCc4ccccc4C3)c2)cn1	i	i	i	i	45	i
COC(=O)N(C)c1ccccc1C(=O)N1CCOCC1	nt	i	nt	nt	i	nt
Cc1cc2c(ncn2Cc2ccccc2)c(NS(C)(=O)=O)c1C	i	i	i	i	i	54.1
O=C(Nc1nn(Cc2ccc(Cl)cc2)cc1Br)c1ccc(COc2ccccc2Cl)o1	i	i	i	86	i	81
COc1ccc(-n2ncc3c(NCCCn4ccnc4)ncnc32)cc1	nt	i	nt	nt	i	nt
Nc1cc(-c2ccccc2)nn1S(=O)(=O)c1ccc(Br)cc1	i	i	i	i	i	i
Cc1cccc2cc(C#N)c(NCCCn3ccnc3)nc12	i	40	i	98	i	98
CCOC(=O)SC1=N/C(=C\c2ccc(N(C)C)cc2)C(=O)S1	i	i	i	68.0	i	i
CCOC(=O)C(NC(=O)c1ccc(OC)cc1)(OCC1(CC)COC1)C(F)(F)F (configuration not stated)	i	i	i	63.4	i	i
CCn1c(SC)nnc1-c1c[nH]c2ccccc12	i	i	i	i	i	72
Cc1c(C(=O)NCC2COc3ccccc3O2)oc2ccc(S(=O)(=O)N(C)C3CCCCC3)cc12 (configuration not stated)	i	i	i	95.1	i	i
Cc1cc(C(=O)N2CCN(Cc3ccccc3)CC2)on1	i	i	i	i	i	95
Cc1ccnc(SCC(=O)Nc2c(C)n(C)n(-c3ccccc3)c2=O)n1	i	i	i	i	i	i
CCN(CC)c1ccc(C(=O)OCC(=O)NCC2CCCO2)cc1 (configuration not stated)	i	i	i	i	i	i
COc1cccc(C(=O)Nc2ncc3c(n2)CC(c2ccc(OC)cc2OC)CC3=O)c1 (configuration not stated)	i	i	i	89	i	80
CCc1nc(SCC(=O)NCC2CCCO2)c2oc3ccccc3c2n1 (configuration not stated)	i	i	i	i	i	77
CC(C)CC(=O)Nc1ccccc1-c1nnn(CC(=O)N2CCOCC2)n1	i	i	i	i	i	i
CC(C)Nc1nc(Oc2ccc(Cl)cc2)cc(C(F)(F)F)n1	i	i	i	i	i	i
Cc1ccc(/C=C(\C#N)C(=O)Nc2c(C)cccc2C)s1	i	i	i	64	i	i
SMILES	CYP2C9 act	PostGolgi yeast	CYP2C19 act	CYP2C9 inhib	PostGolgi ctrl	CYP2C19 inhib
N#Cc1c(-c2cccs2)nc(SCC(=O)c2cccs2)[nH]c1=O	i	i	i	98	i	i
Cn1c(=O)oc2cc(S(=O)(=O)Nc3cccc4c3CCCC4)ccc21	2.4	i	i	i	i	65.7
CC(C)(C)c1cn(-c2ccc(Cl)cc2)c(=S)[nH]1	i	i	i	i	i	73.4
CCOc1ccccc1-c1nnc(SCC(=O)Nc2ccccc2)o1	2.4	i	i	i	43	i
Cc1ccccc1C(=O)c1ccc2c(c1)n(C)c(=O)n2C	i	i	i	74	i	76
CC(=O)N1CCc2cc(Br)cc(S(=O)(=O)NCC3CCCO3)c21 (configuration not stated)	i	i	i	i	i	i
O=C1CC(SCc2nc3ccccc3[nH]2)C(=O)N1c1cccc(F)c1 (configuration not stated)	i	i	i	71.0	i	81.1
CCOC(=O)C1=C(C)NC(=O)NC1c1ccc2c(c1)OCCO2 (configuration not stated)	i	i	i	i	i	i
O=C(O)CCCCCNC(=O)c1ccccc1Br	i	i	i	i	i	i
O=C(CSc1nc(-c2ccccc2)cc(C(F)(F)F)n1)NCc1ccco1	i	i	i	i	i	i
CCCCN1C(=O)c2ccc(C(=O)NC3=NCCS3)cc2C1=O	i	i	i	72	i	i
Nc1nc(C2CCCN2S(=O)(=O)c2ccc(Cl)cc2)cs1 (configuration not stated)	i	i	i	i	i	80
Cc1ccc(S(=O)(=O)N(CC(=O)NCc2ccco2)Cc2ccccc2F)cc1	i	i	i	62	i	i
CC(C)(C)NC(=O)C(=O)NNC(=O)c1ccccc1	i	i	i	i	i	i
Cc1cc(C)c2nc(N3CCCC(C(=O)NCCN4CCOCC4)C3)sc2c1 (configuration not stated)	i	i	i	i	i	i
Cc1ccc(S(=O)(=O)NCCCCCC(=O)Nc2nccs2)cc1	i	i	i	80	i	74
CSc1cccc(NC(=O)c2ccccc2N(C)S(C)(=O)=O)c1	i	i	i	i	i	i
CCn1nc(C(=O)OCC(=O)c2c[nH]c3ccccc23)c2ccccc2c1=O	i	i	i	72	i	i
COc1ccc(NC(=O)N2CCCC2C(=O)Nc2ccccc2)cc1 (configuration not stated)	i	i	i	i	i	i
COc1ccc(OC)c(CC(NC(C)=O)C(=O)NC2CCN(c3nc(C)cc(C)c3C#N)CC2)c1 (configuration not stated)	i	nt	i	i	nt	i
CC1CC(C)CN(C(=O)c2ccc3c(=O)n(Cc4ccc5c(c4)OCO5)c(=S)[nH]c3c2)C1 (configuration not stated)	i	i	i	i	36	i
O=C(Nc1ccc2ccccc2c1)N1CCN(c2ncccc2C(F)(F)F)CC1	i	i	i	i	i	70
CCCCOC(=O)CCn1[nH]c(=O)c2ccccc2c1=O	i	i	i	92	i	84
O=C(Oc1ccc(-n2cnnn2)cc1)c1ccco1	i	i	i	i	i	i
COc1ccc(NC(=O)CN(Cc2ccccc2)S(C)(=O)=O)cc1	i	i	i	i	i	79
Cc1ccc(-c2noc(CCCC(=O)N3CCOCC3)n2)cc1	i	i	i	i	i	i
O=C(CNC(=O)c1ccco1)OCN1C(=O)c2ccccc2C1=O	i	i	i	i	i	i
Cc1cc(C)c[n+](-c2nc([O-])sc2C=O)c1	i	i	i	i	i	i
COc1ccccc1NC(=O)COc1ccc(Br)cc1CO	i	i	i	i	i	55
CCCC1C(c2ccco2)NC(c2ccco2)CC1(C)O (configuration not stated)	i	i	i	i	i	i
